Measured values reported in ChEMBL document CHEMBL4513216, “Probing the Open Global Health Chemical Diversity Library for Multistage-Active Starting Points for Next-Generation Antimalarials” (ACS Infect Dis, 2020).
Out of some 69,000 compounds screened, about 8,600 (12%) showed an effect of 50% or more. Shown is part of a subset that was picked to be rich in strong results.

system: Plasmodium berghei; test: Screen against P. berghei liver stage (PbLuc), transformed with Luciferase, at 10uM; type: functional, HepG2; conditions: tested at 10 uM

Structure (SMILES)	INHIBITION [%]
CCCC(=O)N1CCCC(Cn2cc(-c3ccc(F)cc3)nn2)C1 (configuration not stated)	1.24
CCN(CC)CCCNC(=O)c1nn(CC)cc1Cl	35.8
CCOCC(O)CN1CCN(C(=O)C(C)(C)CC)CC1 (configuration not stated)	24
Cc1cnc(N2CCCC3(CCCN3CC(=O)N(C)C)C2)nc1 (configuration not stated)	79.2
CCN1CCCC1CNC(=O)Cc1c(C)n[nH]c1-c1ccc(F)cc1 (configuration not stated)	38.8
COc1ccccc1CN1C(=O)O[C@@H]2CN(c3nc(C)cnc3C)C[C@@H]21	20.9
CCc1ncc2c(n1)CN(Cc1nc(-c3cccs3)no1)CC2	28.8
Clc1ccc(CNc2cnn(CCN3CCOCC3)c2)cc1Cl	56
Cc1c(-c2cc(-c3cnn(C)c3C)n(CC(=O)NC3CC3)n2)cnn1C	45.4
O=C(CC1CC1)N1CCC2(CCCN(CCOc3ccccc3)C2)C1 (configuration not stated)	27.2
CCc1nnc(C2Cc3ccccc3CN2Cc2nc(C3CC3)no2)o1 (configuration not stated)	60.9
Cn1ccnc1CN1CCCN(C(=O)c2ccc3cc[nH]c3c2)CC1	55.2
CN(Cc1nnc(C2CC2)o1)Cc1ccccc1N1CCOCC1	20.19
CCc1noc(-c2cccc(NC(=O)C(C)(C)C)c2)n1	32.5
Cn1c(CN2CCOC[C@H]2c2nc(C(C)(C)C)co2)nc2ccccc21	52
CCS(=O)(=O)N[C@@H]1CN(Cc2cc(C)on2)C[C@@H]2CCCO[C@@H]21	21
CN(C)C(=O)CN1C[C@H]2CC[C@@H](C1)N(Cc1cc(F)ccc1F)C2	0.139
O=C(CNc1cc(-c2ccccc2)nc2ccnn12)NC1CC1	-35
O=C(N1CCOCC1)[C@@]12CCO[C@@H]1CCN(C1CCCCC1)C2	0.542
CN(C)C(=O)CN1CCCCC1c1nc(N)ncc1-c1ccccc1 (configuration not stated)	19.3
CCc1nnc2n1CCN(C(=O)CN(C)C1CC1)C2	51.1
O=C([C@H]1C[C@@H]2CCN(C3CCOCC3)C[C@H]2O1)N1CCCC1	51
CCc1nnc(CN2CCCC(c3cc(C(N)=O)[nH]n3)C2)o1 (configuration not stated)	4.71
Cn1ccnc1N1CCN(C(=O)Cc2ccccc2)CC1	34.2
Cc1nc(C)n(CCCNc2ncnc3onc(C)c23)n1	19.2
CN1CCC(NCC(O)c2cccc(OCc3ccccc3)c2)CC1 (configuration not stated)	14.9

Structure (SMILES)	INHIBITION [%]
O=c1c2cccc(Cl)c2ncn1C1CCNC1 (configuration not stated)	56.3
CC(C)N1CCN(C)CC1c1nnc2ccc(C(=O)N3CCCC3)cn12 (configuration not stated)	82.8
CCOC(CC)C(=O)NCCC(=O)N1CCN(c2ccccn2)CC1 (configuration not stated)	-36.3
CSc1ncccc1C(=O)N1C[C@@H]2CC[C@H]1CN(C(C)=O)C2	-31.1
CN1CCC(c2n[nH]cc2-c2ccnc(N)c2)C1 (configuration not stated)	16.05
Cc1cc(-c2nccs2)nc(C2CCN(Cc3ccccn3)CC2)n1	23.9
CCCNC(=O)C1CCCN(Cc2ccc(-n3cncn3)c(C)c2)C1 (configuration not stated)	-14.5
COc1cc(N2CCC3(CCN(Cc4csc(C)n4)C3=O)C2)ncn1 (configuration not stated)	90.1
Cc1noc2ncc(C(=O)N3CCCC3c3ccsc3)cc12 (configuration not stated)	-7.35
Cc1ccc(CN2CCCn3c(nc(Cn4ccnc4)cc3=O)C2)o1	10
CCS(=O)(=O)N1CCC2(CC1)CCn1c(-c3cnn(C)c3)cnc12	-65.4
Cc1nn(C)c2nc3c(c(C(=O)/N=c4\[nH]nc(C(C)C)s4)c12)CCC3	7.83
Cc1ncsc1C(=O)NC1CCN(CCC(N)=O)CC1	24
Cc1cnn(CCCNC(=O)CCC2CCCCN2C)c1 (configuration not stated)	35.1
Cn1cc(CNC2CCc3c(ccc(=O)n3C)C2)cn1 (configuration not stated)	18.6
c1cnc(NCc2cncc3c2CCN(Cc2ccsc2)C3)nc1	60.2
COc1ccc(Cn2ccnc2)cc1F	-20.7
Nc1ccnc(N2CCC(c3nccn3CC3CC3)CC2)n1	-16.3
Cc1cc(C)n(C2CCCN(C(=O)c3cc(C4CC4)on3)C2)n1 (configuration not stated)	14.4
c1cnc(N2CCC3(CCN(CC4CCOC4)CC3)C2)nc1 (configuration not stated)	-10.2
Cc1cc(CNc2cc(Cl)ccc2C)no1	-4.4
COc1ccc(CN2CC(O)CN(C(=O)c3ccccc3)CC2=O)cc1 (configuration not stated)	23
COc1ccccc1N1CCC(CNCc2ccc(C#N)cc2)C1 (configuration not stated)	40.9
O=c1[nH]c2nc(N3CCCC3)ncc2c(=O)n1-c1cccc(F)c1	2.69
CCCC1C=CCN1C(=O)c1cc(COc2ccccc2)[nH]n1 (configuration not stated)	-1.49
Cc1c[nH]c(CN2CCOC(c3ccc(F)cc3)C2)c(C)c1=O (configuration not stated)	-3.96

Structure (SMILES)	INHIBITION [%]
CCc1nc(CN2CC(C(=O)OC)O[C@H](C)C2)cs1 (some centres not stated)	30.3
CCc1nnc(CNC2CCN(c3ncnc4c(C)csc34)CC2)s1	61.3
CC1CCCN(CCNC(=O)c2ccn(-c3ccc(F)cc3)n2)C1 (configuration not stated)	3.15
O=C(C1CCC1)N1CCC2(CCN(Cc3cccc(F)c3)CC2)CC1	45.7
Cc1nc(CSCCC(=O)Nc2cccc(N3CCNC3=O)c2)cs1	-24.6
CC(C)(C)CN1CCCC2(CCN(C(=O)c3cn[nH]c3)C2)C1 (configuration not stated)	68
Cc1nc2cc(-c3nccn3C)nn2c(N2CCCC(O)C2)c1C (configuration not stated)	6.335
CN(Cc1ccco1)C(=O)C1CSCN1C(=O)C1CCC1 (configuration not stated)	-16
Cn1ccc(C(=O)N2CCN(c3nccs3)CC2)cc1=O	28.8
CN(C)CC1CN(Cc2cccc(C#N)c2)Cc2nccn2C1 (configuration not stated)	-62.8
CCCS(=O)(=O)N1C[C@@H]2COC[C@]2(CN2CCOCC2)C1	6.83
CCn1cc(NC(=O)C2CCN(Cc3nc(C(C)C)no3)CC2)cn1	53.9
CCc1nc(C2CCCN2C(=O)c2ccc3c(c2)nc(C)n3C)no1 (configuration not stated)	-8.3
CN(C)C1(CNC(=O)CC=Cc2ccc(F)cc2)CCOCC1	-18
COc1ccc(CNC(C)c2cccc(Cl)c2)c(OC)c1OC (configuration not stated)	44.3
CCc1ccccc1NC(=O)c1cccc(N(C)S(C)(=O)=O)c1C	-15.3
COc1cc(C(=O)NS(=O)(=O)c2cncc(Br)c2)cc(OC)c1C	-4.68
COC(=O)C(NC(=O)CC(C)C)c1cc(F)ccc1F (configuration not stated)	15.6
COC(=O)c1cccc(CN(C)C(C)c2ccccn2)c1 (configuration not stated)	14.8
CCc1cnc(N2C[C@@H]3C[C@H](C(=O)NC)[C@H](C2)O3)nc1	-45.8
Cc1cc(C)n(CC2CN(c3ncnc4[nH]ccc34)CCO2)n1 (configuration not stated)	-21.7
CC(C)Cc1noc(C2CCN(C(=O)c3cccs3)CC2)n1	17
CC(c1nc(C2CC2)no1)N(C)Cc1ccc(Cl)cc1 (configuration not stated)	43.1
CNc1ccc(CC2CCCN(C(=O)c3cccc(C)n3)C2)nn1 (configuration not stated)	45.6
CCN(CCS(=O)(=O)c1ccc(Cl)cc1)Cc1ccc(OC)c(OC)c1	70.5
CNC(=O)CN1CCCC12CCN(C(=O)c1cccc(F)c1)CC2	14.9

Structure (SMILES)	INHIBITION [%]
COCCNC(=O)C[C@@H]1COC[C@H]2CN(C(=O)C3CCOCC3)C[C@@H]12	69.3
Cc1cnc(N2CC3(CCN(Cc4cccnc4)C3)C2)nc1	27.2
CC(=O)c1ccc(NC(=O)NCc2cccc(N(C)C)n2)cc1C	62.1
CN(Cc1ccc([S+](C)[O-])cc1)c1ccc(Br)cn1 (configuration not stated)	43.7
CC(=O)c1cc(CN2C[C@@H]3CC[C@H]2CN(S(=O)(=O)N(C)C)C3)cs1	80.1
COC[C@@H]1CCC[C@@]12CN(C(=O)N1CCCC1)CCO2	52.1
Cc1nn(C)c(Cl)c1C1CCCN1CC(=O)N1CCOCC1 (configuration not stated)	33.6
CNc1cccc(C2CCCN(C(=O)c3cnccn3)C2)n1 (configuration not stated)	-37
CN(C)C(=O)c1sc2ncccc2c1C1CNCCO1 (configuration not stated)	12.8
CCc1ccc(CNC(=O)N2CCN(Cc3cc(C)on3)CC2)s1	7.12
CNC(=O)C(C)(C)N1CCC[C@H]1C(=O)NCCN1CCCC1	-84.9
CC(C)c1nc(C2CCCN(C(=O)c3ccc4[nH]nnc4c3)C2)no1 (configuration not stated)	-6.14
O=C1CC[C@@H]2[C@@H](CCN2S(=O)(=O)C2CC2)N1CC1CC1	49.4
Cn1cnnc1CNC(=O)c1ccc(Br)cc1O	-48.5
COCCN(Cc1ccoc1)C(=O)c1ccccn1	11.8
Cc1nc(CO[C@@H]2CN(Cc3ccco3)[C@@H]3COC[C@@H]32)cs1	18.2
CCOc1cc(CN(C)CCCC#N)ccc1OC(F)F	75.2
CC(C)(CO)Nc1cc(-c2ccncc2)ncn1	44.1
CCN(C)S(=O)(=O)N1CCCC(c2nc(-c3ccccc3)c[nH]2)C1 (configuration not stated)	89.1
Cc1cc(CN2CCCC(NS(C)(=O)=O)C2)ccc1-n1cncn1 (configuration not stated)	-3.14
CCCc1cncnc1N1CCCC2(CCC(=O)N(C3CCCC3)C2)C1 (configuration not stated)	32.4
CC(C)CN1C(=O)C2(CCN(Cc3ccc(F)cc3)C2)c2ccccc21 (configuration not stated)	38.2
Cc1ccc(C2CN(CCS(=O)(=O)C(C)C)CCO2)c(C)c1 (configuration not stated)	30.7
CC(c1ccco1)N(C)Cc1cc2cc3c(cc2[nH]c1=O)OCO3 (configuration not stated)	16.9
